The panel holds about 83,000 compounds, 20% with a hit somewhere; the sample as a whole holds those more often.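 The test compound was applied at a single concentration to cells in 96-well plates for 48 hours, and percent growth was recorded.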 Values without a mark were called inactive. Activity calls are given as the source filed them. The calls were made as follows: active = growth percent below 10; inactive = the rest.

Some test systems named below: DU-145 prostate; K-562 leukemia; MALME-3M melanoma; MDA-MB-231 breast; RXF 393 renal; SF-268 CNS; SF-295 CNS; SF-539 CNS; UACC-257 melanoma; M14 melanoma; HCT-15 colon; HT29 colon; SNB-75 CNS; SNB-19 CNS; U251 CNS; PC-3 prostate; SK-MEL-5 melanoma; UACC-62 melanoma; LOX IMVI melanoma; SK-MEL-28 melanoma.
Test in all cases: NCI-60 one-dose screen, 48 h (100 = growth as untreated, 0 = no growth, -100 = all killed)
Settings in all cases: 10 µM unless noted

As for `CCCCCn1c(C)cc(/C=C\c2ccc3cc(C)ccc3[n+]2C)c1C`, the growth in the assay on DU-145 prostate was -52.3% (active); with K-562 leukemia, 9.64% (active); in the assay with MALME-3M melanoma it was -67.5% (active); in the assay with MDA-MB-231 breast it was -46.8% (active); in the assay with RXF 393 renal, -60.8% (active); with SF-268 CNS, -61% (active). Besides, the growth in the assay on SF-295 CNS is -90.9% (active); in the assay on SF-539 CNS it was -85.8% (active); with UACC-257 melanoma, -99.1% (active); in the assay with M14 melanoma, -71.2% (active); with HCT-15 colon, -12% (active); in the assay with HT29 colon, -61.8% (active). Further, the growth in the assay with SNB-75 CNS is -94.4% (active); with SNB-19 CNS, -89.8% (active); in the assay with U251 CNS it was -93.9% (active); in the assay with PC-3 prostate it was -47.9% (active); with SK-MEL-5 melanoma, -95.7% (active); in the assay with UACC-62 melanoma, -89.8% (active). For the same compound, the growth was -72.4% (active) with LOX IMVI melanoma and -87.1% (active) in the assay with SK-MEL-28 melanoma.

For `C=CC1=C(C)C2=NC1=CC1=NC(=CC3=C(C)C4=C(O)C(C(=O)O)C(=C5NC(=C2)C(C)C5CCC(=O)O)C4=N3)C(CC)=C1C` (stereo not given), the growth in the assay on DU-145 prostate is 113%; in the assay with K-562 leukemia it was 106%; in the assay on MALME-3M melanoma, 125%; in the assay with MDA-MB-231 breast, 121%; in the assay on RXF 393 renal, 125%; in the assay on SF-268 CNS, 107%. In addition, the growth was 116% in the assay with SF-295 CNS; 106% in the assay on SF-539 CNS; 115% in the assay with UACC-257 melanoma; 104% in the assay with M14 melanoma; 105% in the assay on HCT-15 colon; 105% in the assay on HT29 colon. In addition, the growth in the assay on SNB-75 CNS was 94.5%; in the assay with SNB-19 CNS it was 112%; in the assay with U251 CNS, 124%; in the assay with PC-3 prostate, 89.3%; with SK-MEL-5 melanoma, 102%; with UACC-62 melanoma, 107%. Also, the growth in the assay with LOX IMVI melanoma was 108%; with SK-MEL-28 melanoma, 104%.

In the case of `CCOC(=O)/C(C#N)=C(\C)CCc1ccccc1`, the growth with DU-145 prostate was 132%; with K-562 leukemia, 142%; in the assay with MALME-3M melanoma it was 96.5%; in the assay with MDA-MB-231 breast, 109%; in the assay on RXF 393 renal, 97.3%; with SF-268 CNS, 120%. Also, the growth in the assay with SF-295 CNS is 114%; in the assay on SF-539 CNS it was 91.8%; with UACC-257 melanoma it was 89.4%; with M14 melanoma, 92.2%; with HCT-15 colon, 87.7%; in the assay with HT29 colon, 98.6%. Further, the growth is 52.3% in the assay on SNB-75 CNS; 104% in the assay with SNB-19 CNS; 96.4% with U251 CNS; 92.7% with PC-3 prostate; 98.4% with SK-MEL-5 melanoma; 110% in the assay on UACC-62 melanoma. The growth was 96.9% in the assay on LOX IMVI melanoma and 97.7% with SK-MEL-28 melanoma.

On to `CCOC(=O)COc1c(C)cc(SSc2cc(C)c(OCC(=O)OCC)c(C)c2)cc1C`, for which the growth was 108% in the assay with DU-145 prostate; 96.2% in the assay on K-562 leukemia; 110% in the assay with MALME-3M melanoma; 107% in the assay on MDA-MB-231 breast; 126% in the assay on RXF 393 renal; 99% in the assay on SF-268 CNS. Further, the growth with SF-295 CNS is 105%; with SF-539 CNS, 112%; in the assay with UACC-257 melanoma, 80.8%; with M14 melanoma, 103%; in the assay with HCT-15 colon it was 88.8%; in the assay on HT29 colon it was 97.8%. The growth in the assay with SNB-75 CNS is 87.9%; in the assay on SNB-19 CNS, 109%; in the assay with U251 CNS, 75.4%; in the assay on PC-3 prostate, 65.2%; with SK-MEL-5 melanoma, 94.6%; with UACC-62 melanoma, 87.3%. In addition, the values for the growth in the assay with LOX IMVI melanoma and in the assay with SK-MEL-28 melanoma were 103% and 100%, respectively.

As to `CCOC(=O)C(c1ccccc1)N1C(=O)c2ccccc2C1=O` (stereo not given), the growth is 107% in the assay with DU-145 prostate; 114% in the assay with K-562 leukemia; 94.9% in the assay with MALME-3M melanoma; 103% in the assay with MDA-MB-231 breast; 105% with RXF 393 renal; 99.7% in the assay on SF-268 CNS. Besides, the growth with SF-295 CNS is 100%; in the assay on SF-539 CNS, 97.9%; in the assay with UACC-257 melanoma it was 91.9%; in the assay on M14 melanoma, 96.7%; with HCT-15 colon it was 97.3%; with HT29 colon it was 102%. For the same compound, the growth in the assay with SNB-75 CNS is 91.1%; in the assay with SNB-19 CNS it was 100%; in the assay with U251 CNS, 93.8%; in the assay on PC-3 prostate, 98.4%; with SK-MEL-5 melanoma, 100%; with UACC-62 melanoma, 95%. Moreover, the results for the growth in the assay with LOX IMVI melanoma and in the assay on SK-MEL-28 melanoma were 91.4% and 99.2%, respectively.

As to `O=C1Cc2c(sc3c(F)cccc23)C(c2ccccc2[N+](=O)[O-])N1` (stereo not given), the growth in the assay on DU-145 prostate was 107%; with K-562 leukemia, 97.1%; with MALME-3M melanoma, 94.5%; in the assay on MDA-MB-231 breast, 84.9%; in the assay with RXF 393 renal, 125%; in the assay on SF-268 CNS, 93.8%. Besides, the growth with SF-295 CNS was 101%; in the assay with SF-539 CNS, 89.4%; in the assay on UACC-257 melanoma, 120%; in the assay with M14 melanoma, 101%; in the assay with HCT-15 colon, 110%; with HT29 colon, 112%. For the same compound, the growth was 90% in the assay with SNB-75 CNS; 100% in the assay on SNB-19 CNS; 85.2% with U251 CNS; 100% with PC-3 prostate; 97.3% with SK-MEL-5 melanoma; 87.2% with UACC-62 melanoma. In addition, the results for the growth with LOX IMVI melanoma and in the assay on SK-MEL-28 melanoma were 97.7% and 120%, respectively.

Turning to `Nc1cc(C(=O)O)[nH]c(=S)n1`, the growth in the assay on DU-145 prostate is 106%; in the assay on K-562 leukemia it was 115%; in the assay with MALME-3M melanoma, 89.8%; in the assay with MDA-MB-231 breast, 100%; in the assay on RXF 393 renal, 96.9%; in the assay with SF-268 CNS it was 98.6%. The growth was 101% with SF-295 CNS; 104% in the assay with SF-539 CNS; 93.3% with UACC-257 melanoma; 93.7% in the assay with M14 melanoma; 101% with HCT-15 colon; 101% with HT29 colon. Moreover, the growth is 91.4% in the assay with SNB-75 CNS; 97.5% in the assay on SNB-19 CNS; 95% in the assay with U251 CNS; 99.8% with PC-3 prostate; 98.8% in the assay with SK-MEL-5 melanoma; 95.2% with UACC-62 melanoma. Also, the growth in the assay with LOX IMVI melanoma is 100%; in the assay on SK-MEL-28 melanoma, 96.7%.
